Screening data deposited in PubChem by National Center for Advancing Translational Sciences (NCATS).
PTHR1 ag – PTHR1 (human) receptor agonism; HEK293 GP2 PTHR1 cells, GloSensor cAMP luminescence, 1 h; Q03431; hit rate 0.075% among 410,000; Potency, µM (highest dose often 115 µM), for inactives: top-dose activation, hits mostly activators; note: nearly all actives have a fitted effect of over 55% in size
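HEK-293-derived GP2 cells expressing PTHR1 and a GloSensor cAMP reporter, 3,000/well, plated overnight, given luciferin plus IBMX (each 0.5 mM as added) for 1 h at 37 °C, then compound for 1 h at 37 °C. Luminescence was read after 15 min at room temperature.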
GLP1R cytotox – cytotoxicity counter-screen for GLP-1 receptor inverse agonists. Potency, µM (highest dose often 38.3 µM), for the others: at the top dose activity change, negative = inhibition, usual class: inhibitors. hit rate 0.13% among 410,000. HEK293 cAMP-luciferase reporter cells, luminescence, 24 h. AID 624418;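 note: loss of luciferase light is scored as toxicity; % is set by controls: 0 for no effect and ±100 for the full control effect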
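A 23 nL compound transfer followed 12 hours of cell culture at 37 deg C; exposure then lasted 24 hr. Luciferase assay detection reagent was dispensed and plates read for luminescence after a 12 min room-temperature wait.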
GLP-1R agonist – agonists of human GLP-1 receptor; AID 624172; Potency, µM (doses to about 45.6 µM), inactives show top-dose activation, actives largely listed as activators; hit rate 0.007% among 380,000; P43220; HEK293 GLP-1R CRE-luciferase, luminescence, 4-6 h; cells express a hypersensitive GLP-1R form; note: % of control where 0% means no effect
Target sequence (P43220 whole entry, looked up): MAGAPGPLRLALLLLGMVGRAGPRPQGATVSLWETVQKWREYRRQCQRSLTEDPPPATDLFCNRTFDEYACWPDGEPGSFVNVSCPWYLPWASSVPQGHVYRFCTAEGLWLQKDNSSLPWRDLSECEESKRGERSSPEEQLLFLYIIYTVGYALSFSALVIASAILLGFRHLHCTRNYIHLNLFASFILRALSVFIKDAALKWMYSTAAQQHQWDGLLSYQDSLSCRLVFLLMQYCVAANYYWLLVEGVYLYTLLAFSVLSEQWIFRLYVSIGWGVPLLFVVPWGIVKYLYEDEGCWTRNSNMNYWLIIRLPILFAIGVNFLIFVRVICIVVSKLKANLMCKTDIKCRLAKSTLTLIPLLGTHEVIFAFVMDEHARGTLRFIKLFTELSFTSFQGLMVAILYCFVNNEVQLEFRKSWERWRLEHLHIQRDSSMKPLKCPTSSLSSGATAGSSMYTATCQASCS
GLP-1R inv ag – inverse agonists of human GLP-1 receptor; P43220; HEK293 GLP-1R CRE-luciferase, luminescence, 24 h; GLP-1R form is constitutively active; Potency, µM (highest dose often 38.3 µM), for the others: top-dose activity change, negative = inhibition, most hits filed as inhibitors; hit rate 1.6% among 410,000; AID 624417; note: % is set by controls: 0 for no effect and ±100 for the full control effect; nearly all actives have a fitted effect of over 55% in size
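HEK293 cells stably co-expressing a cAMP-responsive luciferase reporter and constitutively active GLP-1R were seeded, incubated 12 h, then exposed to compounds for 24 h at 37 C. Luminescence was read 12 min after detection reagent; inverse agonists lower signal.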
* hit, by the source's call; i = inactive; ? = inconclusive; . = no result given; [ ] = remark or other dose. Sampled rows, rich in hits. Any-hit rate of the full collection: about 1.7%. Calls come from the whole dose curve; as a rule, active = well fitted curve in the direction sought with a large enough effect; inconclusive = small, poorly fitted or top-dose-only effect, or another doubt; inactive = no such curve, though single readings can be large; an effect the other way counts as inactive or inconclusive. Potency is the fitted concentration of half-maximal effect.

SMILES	PTHR1 ag	GLP1R cytotox	GLP-1R agonist	GLP-1R inv ag
CC(C)(Cc1ccc(O)cc1)NC(=O)SCc1ccccc1	i	3%	13%	13µM*
c1ccc(COc2ncnc3c2ncn3CCCNC2CCN(Cc3ccccc3)CC2)cc1	-13%	?	-1%	7.1µM*
CCn1ccnc1CN(C)Cc1cn[nH]c1-c1ccc(OC)c(F)c1	i	-17%	-3%	10µM*
O=C(NCCSc1ccc(Cl)cc1)c1ccc(CN2CCOCC2)cc1	-29%	-1%[7.66 µM]	12%	-6%[7.66 µM]
COc1cccc(-n2cc(CN(C)Cc3nc(Cc4ccccc4)no3)cn2)c1	-40%	2%	13%	?
COc1ccccc1C1CC(c2ccco2)=NN1c1ccccc1 (stereo unspecified)	-9%	170%	-2%	10µM*
COc1cccc(-c2cn3c(n2)sc2cc(C(=O)NCc4cccs4)ccc23)c1	0%	2%	.	3%
COc1ccccc1OCC(=O)N1CCN(c2ccccc2OC)CC1	-8%[57.5 µM]	3%	23%	-1%
O=C(CSc1nc2ccc(Cl)cc2[nH]1)NC1CCCc2ccccc21 (stereo unspecified)	-31%	-18%	16%	8.9µM*
Cc1ccc(Nc2nc(N)nc(CCl)n2)c(C)c1	-75%	-6%	15%	4.5µM*
Cc1cccc(C(=O)NC(NCc2ccco2)C(Cl)(Cl)Cl)c1 (stereo unspecified)	i	-1%	1%	?
O=C(NC1CCN(Cc2ccccc2)CC1)c1cccc(S(=O)(=O)Nc2ccc(F)cc2)c1	-21%	11µM*	0%	7.1µM*
Cc1ccc(N2C(=O)N3[C@H](c4ccc(F)cc4)[C@@H]4C(=O)N(C5CCCCC5)C(=O)[C@@H]4[C@]3(C)C2=O)cc1	-7%	-31%	-3%	10µM*
N/C(=N\OC(=O)c1ccc([N+](=O)[O-])cc1Cl)c1ccccn1	-95%	-2%	-8%	1.8µM*
Cc1c(C=O)c2ccccc2n1CCOc1ccccc1F	i	5%	13%	?
Cn1nc(-c2ccccn2)nc2c(=O)n(C)c(=O)nc1-2	-4%	?	-8%	3.2µM*
CCc1ccccc1Nc1ncnc2c1cnn2-c1ccc(Cl)cc1	-17%	-5%	.	?
COc1ccccc1NC(=O)Nc1nc(CC(=O)Nc2cc(F)ccc2F)cs1	-15%	?	-6%	5.6µM*
Cc1ccc(C)c(Cn2c(=O)cc(C)c3c(C)nn(C)c32)c1	i	-2%	.	-16%
COc1ccc(S(=O)(=O)c2c(Nc3ccc(F)cc3)sc(C(=O)c3ccc4c(c3)OCO4)c2N)cc1	-4%	0%	.	17%
Cc1ccc(SCCCCN2CCNCC2)cc1	i	1%	-3%	2.8µM*
Cc1ccc(S(=O)(=O)n2cnc3cc([N+](=O)[O-])ccc32)cc1C	i	0%	0%	7%
O=c1[nH]c(-c2ccc(O)cc2)nc2scc(-c3cccs3)c12	i	3%	9%	37%
O=c1c2c(-c3cccs3)csc2ncn1-c1ccccc1	i	21%	25%	?
Cc1ccc2cccc(N=Cc3c(C)[nH]n(-c4ccccc4)c3=O)c2n1	-7%	8%	20%	5.6µM*
SMILES	PTHR1 ag	GLP1R cytotox	GLP-1R agonist	GLP-1R inv ag
CCCCCCCCN1C(=O)[C@H](CC(=O)NCc2ccc(OC)c(OC)c2)C[C@@]2(C(=O)OCC)CCCC=C12	-38%	?	4%	10µM*
COc1ccccc1N1CCN(C(=S)NC(=O)c2ccc([N+](=O)[O-])cc2)CC1	0%	-33%	-5%	-22%
COC(=O)C1=C(c2ccccc2)c2ccccc2S(=O)(=O)N1CC(=O)Nc1ccc(F)c(F)c1	-18%	-8%	-6%	?
COc1ccc(OC2CCN(S(=O)(=O)c3ccc(OC)cc3)CC2)cc1	-14%	10%	5%	10µM*
CCOc1ccc(/C=C2/SC(=S)N(n3c(C)ccc3C)C2=O)cc1	-78%	-26%	-13%	7.1µM*
CC(C)(C)C1CCC2(CC1)C(C#N)=C(SCC(=O)NC1CCCCC1)NC(=O)C2C#N (stereo unspecified)	-12%[57.5 µM]	-30%	-2%	8.9µM*
O=C(NNc1ccccc1[N+](=O)[O-])Nc1ccc(Cl)c(Cl)c1	-27%	-2%	3%	?
CC(=NNc1nc2ccccc2s1)c1ccncn1	i	-40%	-4%	-74%
CCCN(CC(=O)Nc1ccccc1Br)CC(=O)Nc1ccc(F)c(F)c1F	-29%	-16%	19%	?
COc1ccc(NC(=O)CSCC(=O)N(C)Cc2ccc(Cl)c(Cl)c2)cc1	-30%	-5%	21%	10µM*
FC(F)(F)c1ccc(CN2C[C@@H]3C(c4ccccc4)C4(c5cccnc5)CC3(C4)[C@H]2c2ccccc2)cc1 (stereo partly specified)	-27%	7%	-1%	11µM*
CCCCn1c(SCC(=O)N2c3ccccc3Sc3ccccc32)nc2c1c(=O)n(C)c(=O)n2C	-28%[57.5 µM]	-30%	3%	11µM*
CCOC(=O)c1ccc(N2C(=O)c3n[nH]c(C)c3C2c2ccc(OCC)cc2)cc1 (stereo unspecified)	-8%	-11%	-4%	?
CC1(C)CC2CC(C)(CN2C(=O)c2cc(-c3ccccc3)on2)C1 (stereo unspecified)	i	-3%	12%	2.8µM*
CCCCCCCCCCCCCCCC(=O)OC[C@@H](NC(=O)C(Cl)Cl)[C@H](O)c1ccc([N+](=O)[O-])cc1	.	.	-3%	.
C=CCc1cccc(CNc2nc3ccccc3n2CC)c1O	-34%	-23%	9%	5µM*
O=C(Nc1ccc(C(=O)N2CCN(c3ccc(Cl)cc3)CC2)cc1)c1nsc2ccccc12	-91%	-4%	.	6.3µM*
Cc1cccc2nc(-c3ccccc3)nc(N3CCC(O)(c4ccc(Cl)cc4)CC3)c12	-18%	-3%	-12%	3.5µM*
Cc1ccc(C)c(Nc2nnc(-c3ccc(C)c(S(=O)(=O)NCC4CCCO4)c3)c3ccccc23)c1 (stereo unspecified)	-31%	7%	.	11µM*
O=C(COCc1cc(-c2ccc(F)cc2)on1)Nc1cc(Cl)cc(Cl)c1	-76%	-6%	.	19%
O=C(Nc1cc(S(=O)(=O)N2CCCCC2)ccc1O)c1ccccc1NS(=O)(=O)c1ccc(F)cc1	-37%	?	1%	?
CCOC(=O)c1scc(-c2ccc(C)cc2)c1S(=O)(=O)N1CCN(c2ccccc2F)CC1	-30%	34%	.	7.9µM*
Cc1cccc(N2CCN(C(=O)CCCn3ncn4c(cc5occc54)c3=O)CC2)c1C	-23%	2%	.	-15%
CCCOc1ccc(CN(C(=O)Cc2coc3ccc(CC)cc23)C2CCS(=O)(=O)C2)cc1 (stereo unspecified)	-15%	5%	.	?
